Source: PubChem BioAssay (NCATS)
A number with no mark means an inactive call. Results filed as inconclusive are left out. The source made the active and inactive calls. Unless noted, calls come from the whole dose curve; as a rule, active = well fitted curve in either direction with a large enough effect (not every such curve was filed as active); inconclusive = small, poorly fitted or top-dose-only effect, or another doubt; inactive = flat fitted curve, though single readings scatter.

Legend:
[1] = target: Lysosomal acid glucosylceramidase (Homo sapiens) (UniProt P04062); test: Glucocerebrosidase-p2 (AID 348; in the data active = potency below about 10 µM; note: potency is the fitted concentration of half-maximal effect); conditions: purified GBA, blue fluorogenic substrate, 40 min
Chain of Lysosomal acid glucosylceramidase (Homo sapiens) (P04062 whole entry, looked up): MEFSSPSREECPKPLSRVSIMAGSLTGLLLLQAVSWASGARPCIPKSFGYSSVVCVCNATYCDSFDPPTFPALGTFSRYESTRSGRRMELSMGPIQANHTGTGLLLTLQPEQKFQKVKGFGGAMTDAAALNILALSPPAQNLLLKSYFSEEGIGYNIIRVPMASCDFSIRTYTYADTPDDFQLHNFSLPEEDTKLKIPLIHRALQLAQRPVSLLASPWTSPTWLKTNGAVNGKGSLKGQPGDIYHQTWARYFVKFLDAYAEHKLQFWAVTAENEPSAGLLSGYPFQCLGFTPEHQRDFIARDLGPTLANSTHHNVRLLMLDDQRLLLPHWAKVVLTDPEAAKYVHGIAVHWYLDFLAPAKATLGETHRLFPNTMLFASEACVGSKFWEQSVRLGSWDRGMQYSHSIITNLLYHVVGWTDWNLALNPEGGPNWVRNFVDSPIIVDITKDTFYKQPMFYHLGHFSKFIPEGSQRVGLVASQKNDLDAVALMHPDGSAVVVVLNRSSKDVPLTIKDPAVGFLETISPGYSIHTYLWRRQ
In short: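 Normal human glucocerebrosidase (0.2 nM) with blue fluorogenic substrate (80 uM final) in citrate/phosphate pH 5.9 with 10mM sodium taurocholate, 0.01% tween-20; 40 min RT, NaOH/glycine stop; fluorescence Ex 365/Em 440; AC50 from a titration from 0.6 nM upwards.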

[2] = AP1 Signaling Pathway (AID 357); conditions: ME-180 AP-1-bla reporter, EGF-induced, beta-lactamase ratio, 5 h; at 7.69 µM (top of the series) unless noted;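 note: ME-180 reporter cells stimulated with EGF at its EC50 level; % is set by controls: 0 for no effect and ±100 for the full control effect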
In short: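 First, ME-180 AP-1-bla cells were cultured overnight at 37 °C in low-serum Opti-MEM. Next, titrated compounds with EC50 EGF were incubated 5 hours. Finally, CCF4 was added for 2.5 hours and the 460/530 nm ratio recorded.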

[3] = target: Cytochrome P450 1A2 (Homo sapiens) (UniProt P05177); test: p450-cyp1a2 (AID 410; calls by dose curve; note: potency is the fitted concentration of half-maximal effect;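 for activity change, negative = inhibition: -100% = full effect of reference inhibitor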); conditions: recombinant CYP1A2, luciferin-ME demethylation, luminescence; series mostly up to 11.4 µM
Chain of Cytochrome P450 1A2 (Homo sapiens) (P05177 whole entry, looked up): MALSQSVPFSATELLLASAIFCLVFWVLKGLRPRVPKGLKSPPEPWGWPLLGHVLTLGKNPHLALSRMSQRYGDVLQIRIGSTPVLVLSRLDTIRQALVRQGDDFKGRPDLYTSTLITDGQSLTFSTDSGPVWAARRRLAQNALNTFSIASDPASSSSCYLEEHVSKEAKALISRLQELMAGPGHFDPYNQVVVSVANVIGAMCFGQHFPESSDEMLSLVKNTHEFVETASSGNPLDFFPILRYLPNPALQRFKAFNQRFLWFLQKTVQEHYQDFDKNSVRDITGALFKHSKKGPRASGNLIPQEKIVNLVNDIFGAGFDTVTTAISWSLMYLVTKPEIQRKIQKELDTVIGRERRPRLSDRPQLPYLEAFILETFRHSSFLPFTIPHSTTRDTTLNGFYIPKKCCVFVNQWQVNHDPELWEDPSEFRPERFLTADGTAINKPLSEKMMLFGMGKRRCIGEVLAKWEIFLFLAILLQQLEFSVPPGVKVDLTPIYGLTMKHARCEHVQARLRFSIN
In short: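 Read-out is luminescence from luciferin produced by CYP1A2 demethylation of Luciferin-ME (100uM, at Km). Detection reagent stopped the 60 min NADPH-dependent reaction; signals were normalized to 57 uM furafylline.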

[4] = NFAT Signaling Pathway (AID 444); conditions: Jurkat NFAT-bla M1, carbachol, beta-lactamase ratio, 5 h; at 7.69 µM (top of the series) unless noted;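 note: carbachol stimulus at about its EC50 of 1 µM final; % is set by controls: 0 for no effect and ±100 for the full control effect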
In short: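 Read-out: CCF4 FRET ratio (460 nm/530 nm) after 1 h RT dye loading, used for %activity and AC50 from titration series. Cells: Jurkat NFAT-β-lactamase/M1 line, treated with compound plus 1 uM carbachol for 5 h, 37 °C.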

[5] = Stat Signaling Pathway (AID 446); conditions: ME-180 SIE beta-lactamase reporter, IL-6 stimulated, 5 h; at 7.69 µM (top of the series) unless noted;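 note: ME-180 cervical cancer cells given 40 pM IL-6 alongside compound; SIE-controlled beta-lactamase reporter measured as 460/530 nm FRET emission ratio; % is set by controls: 0 for no effect and ±100 for the full control effect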
In short: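 Compound effects on IL-6-induced STAT reporter activity were measured in ME-180 cells. After overnight culture, cells were co-treated with 40 pM IL-6 for 5 hrs before beta-lactamase substrate loading at room temperature.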

[6] = target: Glucocorticoid receptor (Homo sapiens) (UniProt P04150); test: GR-GFP Redistribution (AID 450;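 active = compounds whose dose series gives a full or clear partial fitted curve of increased nuclear translocation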; note: potency is the fitted concentration of half-maximal effect); conditions: U2OS GR-GFP nuclear translocation, laser cytometry, 2 h
Chain of Glucocorticoid receptor (Homo sapiens) (P04150 whole entry, looked up, the tested form may be a part): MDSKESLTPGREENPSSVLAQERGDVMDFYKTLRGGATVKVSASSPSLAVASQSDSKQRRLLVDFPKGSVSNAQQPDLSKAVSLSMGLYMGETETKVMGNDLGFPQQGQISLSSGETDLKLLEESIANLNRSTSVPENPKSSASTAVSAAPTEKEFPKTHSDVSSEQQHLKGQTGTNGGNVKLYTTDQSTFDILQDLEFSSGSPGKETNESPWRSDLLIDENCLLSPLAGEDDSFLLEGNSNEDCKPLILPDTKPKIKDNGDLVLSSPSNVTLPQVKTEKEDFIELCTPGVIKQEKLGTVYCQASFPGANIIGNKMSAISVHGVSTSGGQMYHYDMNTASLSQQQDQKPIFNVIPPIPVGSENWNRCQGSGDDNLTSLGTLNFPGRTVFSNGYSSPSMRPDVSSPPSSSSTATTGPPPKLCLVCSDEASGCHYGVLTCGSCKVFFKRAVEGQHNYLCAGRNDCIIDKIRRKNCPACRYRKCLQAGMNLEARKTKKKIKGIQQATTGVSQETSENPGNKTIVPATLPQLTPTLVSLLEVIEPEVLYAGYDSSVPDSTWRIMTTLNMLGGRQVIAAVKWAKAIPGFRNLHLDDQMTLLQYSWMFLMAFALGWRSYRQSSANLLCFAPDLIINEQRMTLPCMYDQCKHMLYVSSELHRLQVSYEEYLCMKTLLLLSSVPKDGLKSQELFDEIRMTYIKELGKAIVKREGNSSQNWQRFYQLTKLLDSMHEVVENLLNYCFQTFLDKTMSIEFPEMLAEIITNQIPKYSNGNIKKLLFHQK

[7] = target: Glucocorticoid receptor (Homo sapiens) (UniProt P04150); test: GR-EFC Redistribution (AID 451; calls by dose curve; note: potency is the fitted concentration of half-maximal effect); conditions: CHO-K1 GR-EFC translocation, beta-gal luminescence, 2 h
In short: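 Translocation of GR-ED fusion to nuclear EA restores b-gal, read by luminescence after 1 h room-temperature detection. Engineered CHO-K1 biosensor cells, 1,000/well, exposed 2 h at 37 C to titrations up to 46 uM final.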

[8] = target: Mitogen-activated protein kinase 10 (Mus musculus) (UniProt Q61831); test: JNK3 AlphaScreen Assay (AID 530); conditions: JNK3 lysate, c-Jun phosphorylation; series mostly up to 11.4 µM;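 note: kinase came from lysate of stimulated human HepG2 cells; signal reports phosphorylation of biotinylated GST-cJun 1-79 at Ser73 with 10 µM ATP; % is set by controls: 0 for no effect and ±100 for the full control effect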
In short: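 Kinase buffer: 20 mM Tris-HCl pH 7.6, 10 mM MgCl2, 1 mM DTT, 0.1 mM Na3VO4, 0.01% Tween-20; ATP 10 uM. Substrate biotin-GST-cJun(1-79), enzyme from activated HepG2 lysates. Detection by Ser73 phospho-antibody AlphaScreen.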

[9] = target: 3',5'-cyclic-AMP phosphodiesterase 4B (Homo sapiens) (UniProt Q07343); test: qHTS Assay for Inhibitors of PDE-IV (AID 607; active = well fitted activation curve with a large enough effect in the main read-out, with a control signal flat, not every such curve was filed as active; note: % of control where 0% means no effect); conditions: HEK293 ACTOne CNG channel cells, membrane potential fluorescence; series mostly up to 22.9 µM
Chain of 3',5'-cyclic-AMP phosphodiesterase 4B (Homo sapiens) (Q07343 whole entry, looked up): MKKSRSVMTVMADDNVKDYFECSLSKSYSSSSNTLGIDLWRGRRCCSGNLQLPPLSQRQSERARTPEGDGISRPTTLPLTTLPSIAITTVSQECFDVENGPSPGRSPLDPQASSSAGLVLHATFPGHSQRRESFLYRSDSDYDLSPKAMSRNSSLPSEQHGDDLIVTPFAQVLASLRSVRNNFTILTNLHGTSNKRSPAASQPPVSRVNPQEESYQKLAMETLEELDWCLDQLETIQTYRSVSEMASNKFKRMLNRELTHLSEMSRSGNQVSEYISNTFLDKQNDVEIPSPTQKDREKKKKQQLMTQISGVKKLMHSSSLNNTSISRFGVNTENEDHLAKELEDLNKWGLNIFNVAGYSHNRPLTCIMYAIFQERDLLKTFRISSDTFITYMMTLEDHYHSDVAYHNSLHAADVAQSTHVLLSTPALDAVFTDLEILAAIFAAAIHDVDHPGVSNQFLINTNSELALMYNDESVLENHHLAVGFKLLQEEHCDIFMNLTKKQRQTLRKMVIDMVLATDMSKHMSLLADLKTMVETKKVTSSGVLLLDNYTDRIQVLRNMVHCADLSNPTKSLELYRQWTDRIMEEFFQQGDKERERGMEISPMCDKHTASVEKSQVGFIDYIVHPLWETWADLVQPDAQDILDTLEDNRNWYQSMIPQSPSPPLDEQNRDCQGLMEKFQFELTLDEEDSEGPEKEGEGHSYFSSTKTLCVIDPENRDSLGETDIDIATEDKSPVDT
In short: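 ACTOne HEK293 cells carry a modified cAMP-gated CNG channel and express endogenous PDE4; plated 1000 cells/well, compounds up to 22.9 uM final. Membrane-potential dye fluorescence (ex 535/em 590) was read; parental cells received 10 uM forskolin + 100 uM RO 20-1724.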

[10] = target: Cytochrome P450 2C19 (Homo sapiens) (UniProt P33261); test: qHTS Assay for Inhibitors and Substrates of Cytochrome P450 2C19 (AID 899; active = well fitted inhibition curve with a large enough effect; note: nearly all actives have a fitted effect of over 60% in size; note: potency is the fitted concentration of half-maximal effect); conditions: recombinant CYP2C19, luciferin-H EGE luminescence; series mostly up to 11.4 µM
Chain of Cytochrome P450 2C19 (Homo sapiens) (P33261 whole entry, looked up): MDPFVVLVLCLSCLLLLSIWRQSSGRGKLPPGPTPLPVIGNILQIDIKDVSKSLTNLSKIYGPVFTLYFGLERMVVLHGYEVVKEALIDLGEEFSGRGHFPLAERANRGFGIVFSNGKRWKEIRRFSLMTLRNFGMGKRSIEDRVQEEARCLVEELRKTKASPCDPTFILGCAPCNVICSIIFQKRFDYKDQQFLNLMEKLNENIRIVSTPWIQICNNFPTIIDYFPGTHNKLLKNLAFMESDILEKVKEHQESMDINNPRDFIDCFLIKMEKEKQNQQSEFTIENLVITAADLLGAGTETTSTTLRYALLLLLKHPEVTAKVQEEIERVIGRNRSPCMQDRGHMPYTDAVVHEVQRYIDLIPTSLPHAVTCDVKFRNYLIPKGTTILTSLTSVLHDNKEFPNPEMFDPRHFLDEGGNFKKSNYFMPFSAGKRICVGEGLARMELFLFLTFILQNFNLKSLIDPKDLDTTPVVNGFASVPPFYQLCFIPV
In short: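 Reactions contain 5nM enzyme, 10uM Luciferin-H EGE (KM) and 50mM KPO4; compound preincubates 10 min at 37C, NADPH regeneration starts turnover for 60 min. Luminescence after detection reagent gives activity.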

[11] = qHTS Assay for Identification of Small Molecule Agonists for Hypoxia Response Element Signaling Pathway (AID 914; active = well fitted activation curve with a large enough effect in the signal ratio, with a control signal flat, not every such curve was filed as active; the % refers to the signal ratio; note: % of control where 0% means no effect); conditions: ME-180 (cervical carcinoma) HRE-bla reporter, beta-lactamase ratio, CoCl2, 17 h; activation: hits give high values
In short: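 Read-out: CCF4 FRET ratio of 460nm to 530nm emission (excitation 405nm) after 2.5 hours at room temperature, taken from HRE-bla ME-180 cells that had been exposed to compound and EC50 CoCl2 for 17 hours.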

Compound | Potency [1] | activity change, negative = inhibition [2] | activity change, negative = inhibition [3] | activity change, negative = inhibition [4] | activity, negative = inhibition [5] | Potency [6] | Potency [7] | Potency [8] | Potency [9] | Potency [10] | Potency [3] | activation [11]
CS[C@]12C(=O)C[C@]3(C)[C@@H](CC[C@@]3(O)C(=O)CO)[C@@H]1CCC1=CC(=O)CC[C@]12C | > 11.4 µM | 0.905% | -24.3% [at 2.29 µM] | 1.52% | -2.04% | > 46 µM | > 9.22 µM | inactive | inactive | 3.16 µM (active) | – | –
Clc1nc(NCCc2ccccc2)c2ncn(-c3ccccc3)c2n1 | > 11.4 µM | -9.15% | – | -0.663% | -22.9% | > 46 µM | > 9.22 µM | inactive | inactive | 0.501 µM (active) | 0.501 µM (active) | –
CC(C)(C)c1ccc(OCC(=O)O)c(Cl)c1 | > 11.4 µM | -2.54% | – | 10.5% | -5.16% | > 46 µM | > 9.22 µM | inactive | inactive | inactive | inactive | –
Oc1ccccc1C(Sc1nc2ccccc2s1)Sc1nc2ccccc2s1 | > 11.4 µM | 10.8% | – | 5.9% | -11.5% | > 46 µM | > 9.22 µM | inactive | inactive | 3.16 µM (active) | 1.26 µM (active) | –
NC(=O)c1csc(-c2ccc(CO)o2)n1 | > 11.4 µM | -2.81% | – | 10.7% | 13.2% | > 46 µM | > 9.22 µM | inactive | inactive | inactive | inactive | –
c1ccc2c(c1)c1ccccc1n2Cn1c2ccccc2c2ccccc21 | > 11.4 µM | 10.8% | – | -5.02% | 8.5% | > 46 µM | > 9.22 µM | inactive | inactive | 0.398 µM (active) | 0.251 µM (active) | –
O=c1cnc2cnc(Oc3ccccc3)nc2n1Cc1ccc(F)cc1 | > 11.4 µM | -8.79% | – | -4.49% | 18.8% | > 9.22 µM | > 46 µM | inactive | inactive | 2.51 µM (active) | 15.8 µM (active) | –
O=C(O)CCSCc1ccccc1 | > 11.4 µM | 4.81% | – | -0.126% | -0.355% | > 46 µM | > 9.22 µM | inactive | inactive | inactive | inactive | –
O=C(C[C@@H](c1ccccc1)N1CCCCC1)c1ccccc1 | > 11.4 µM | 2.69% | – | 5.6% | -14.9% | > 46 µM | > 9.22 µM | inactive | inactive | 2.51 µM (active) | 1.26 µM (active) | –
Cc1ccc(S(=O)(=O)N2CCC(C(=O)O)(c3ccccc3)CC2)cc1 | > 11.4 µM | 0.56% | – | 2.33% | -9.97% | > 46 µM | > 9.22 µM | inactive | inactive | inactive | inactive | –
Cn1cnc([N+](=O)[O-])c1Sc1nc(N)nc2c1ncn2Cc1ccccc1 | > 11.4 µM | 0.181% | – | -1.11% | 1.04% | > 46 µM | > 9.22 µM | inactive | inactive | – | 3.16 µM (active) | -1.88%
Nc1ccc(S(=O)(=O)NCc2nccs2)cc1 | > 11.4 µM | -6.48% | -10.5% [at 2.29 µM] | 7.98% | -1.21% | > 46 µM | > 9.22 µM | inactive | inactive | 0.0794 µM (active) | – | –
O=C(O)c1ccc(CNCc2ccccc2)cc1 | > 11.4 µM | -3.63% | – | -2.06% | 15.5% | > 46 µM | > 9.22 µM | inactive | inactive | – | inactive | 4.76%
CC(=O)CC(=O)Nc1ccc2ccccc2c1 | > 11.4 µM | 6.48% | – | 11.8% | 6.17% | > 46 µM | > 9.22 µM | inactive | inactive | inactive | 2 µM (active) | –
O=C1c2ccccc2C(=O)N1CCCSc1ccccc1 | > 11.4 µM | -13.4% | – | 1.88% | -7.77% | > 46 µM | > 9.22 µM | inactive | inactive | 0.631 µM (active) | 1 µM (active) | –
